# Experimental data from PubChem BioAssay (EPA / NIEHS).
# Where “and” joins values, the source holds several entries; their conditions need not be identical. Equal entries are not always repeated. Inconclusive results are not listed. Calls of active or inactive are those of the source. How the source made its calls: active means hit-call score of the fitted dose curve at least 0.9, where 1 is the maximum; inconclusive means response in the unintended direction; inactive means score below 0.9.
# Target: rat Neonicotinoid receptor (NNR), Chrna7 (gene 25302) (UniProt Q05941)
# Sequence (Q05941 whole entry, looked up): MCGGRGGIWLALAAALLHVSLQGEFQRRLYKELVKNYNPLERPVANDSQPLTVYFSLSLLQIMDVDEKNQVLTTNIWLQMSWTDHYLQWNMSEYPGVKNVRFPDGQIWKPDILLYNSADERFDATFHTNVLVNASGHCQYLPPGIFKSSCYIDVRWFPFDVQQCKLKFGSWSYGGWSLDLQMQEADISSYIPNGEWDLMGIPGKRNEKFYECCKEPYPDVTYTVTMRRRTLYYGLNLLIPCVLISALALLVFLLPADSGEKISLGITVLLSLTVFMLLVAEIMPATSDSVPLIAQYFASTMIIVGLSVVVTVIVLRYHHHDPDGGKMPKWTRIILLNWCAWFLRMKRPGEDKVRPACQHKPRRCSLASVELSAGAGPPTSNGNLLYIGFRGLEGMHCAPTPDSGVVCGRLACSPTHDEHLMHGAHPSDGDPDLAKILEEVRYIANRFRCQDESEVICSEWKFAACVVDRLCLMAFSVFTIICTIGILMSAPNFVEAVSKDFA
# Assay: NVS_LGIC_rNNR_BungSens: NovaScreen (NVS) Ligand-Gated Ion Channel Assay for rat Neonicotinoid receptor (NNR) (AID 2283315)
# Method in brief: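 Rat cortical membrane preparation incubated 2.5 h with tritiated or iodinated radioligand and test chemical. Bound radioactivity was filtered and counted by scintillation, and displacement was analysed against DMSO.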
row,SMILES,outcome
1,CSC(C)(C)C=NO,inactive
2,Nc1cc2c3c(c1)C(c1ccccc1)=N[C@@H](NC(=O)c1cccnc1)C(=O)N3CC2,inactive
3,Cc1cc(C)c(C(=O)P(=O)(c2ccccc2)c2ccccc2)c(C)c1,inactive

# Target: Sodium channel protein type 1 subunit alpha (Rattus norvegicus) (UniProt P04774)
# Assay: NVS_IC_rNaCh_site2: NovaScreen (NVS) Ion Channel Assay for rat Sodium Channel, Site 2 (NaCh) (AID 2283322);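 further: hit means loss of radioligand binding signal relative to DMSO so AC50 marks displacement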
# Method in brief: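 Initial duplicate single-point testing at 25 uM, followed by concentration-response runs for actives. Binding of radioligand to rat forebrain membranes quantified after 1 h via filter-based radiodetection.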
SMILES,outcome,AC50
CSC(C)(C)C=NO,inactive,
CCCCOCCOP(=O)(OCCOCCCC)OCCOCCCC,inactive,
Cc1cc(C)c(C(=O)P(=O)(c2ccccc2)c2ccccc2)c(C)c1,inactive,
Oc1ccc(I)cc1,,7.01 µM (active)
CCOP(=S)(OCC)SCS(=O)(=O)CC,inactive,
N#Cc1ccc(O)cc1,,41.3 µM (active)
CCC(C)(C)c1ccc(O)cc1,,41.5 µM (active)
CC(C)(C)c1ccccc1OP(=O)(Oc1ccccc1)Oc1ccccc1,inactive,

# Target: rat Gamma-Aminobutyric Acid Type A Receptor, Non-Selective (GABAR-NonSelective), Gabra1 (gene 29705) (UniProt P62813)
# Sequence (P62813 whole entry, looked up): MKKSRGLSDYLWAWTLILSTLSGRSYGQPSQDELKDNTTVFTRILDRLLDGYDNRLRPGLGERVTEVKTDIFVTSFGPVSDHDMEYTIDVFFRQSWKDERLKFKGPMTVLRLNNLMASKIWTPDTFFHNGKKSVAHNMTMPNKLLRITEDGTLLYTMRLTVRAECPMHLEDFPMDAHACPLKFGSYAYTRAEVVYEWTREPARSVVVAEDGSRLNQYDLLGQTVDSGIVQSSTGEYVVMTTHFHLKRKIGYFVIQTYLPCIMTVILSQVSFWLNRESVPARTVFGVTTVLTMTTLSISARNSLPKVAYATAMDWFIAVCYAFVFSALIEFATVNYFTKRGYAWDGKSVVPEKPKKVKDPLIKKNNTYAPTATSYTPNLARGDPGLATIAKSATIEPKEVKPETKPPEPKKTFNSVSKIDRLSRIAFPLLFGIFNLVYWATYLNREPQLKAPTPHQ
# Assay: NVS_LGIC_rGABAR_NonSelective: NovaScreen (NVS) Ligand-Gated Ion Channel Assay for rat Gamma-Aminobutyric Acid Type A Receptor, Non-Selective (GABAR-NonSelective) (AID 2283326)
# Method in brief: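 Compounds were first screened in duplicate at 25 uM, with actives run as singleton concentration series (max 50 uM). Binding of a radioligand to rat whole-brain GABA-A preparation was measured by filtration and scintillation counting after 1 h, DMSO baseline.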
SMILES,AC50,outcome
c1cc2c3c(cccc3c1)CC2,1.7 µM (active),
CCC1(c2ccccc2)C(=O)N=C(O)NC1=O (stereo unspecified),,inactive
CCOS(=O)(=O)OCC,,inactive

# Target: rat Thyrotropin Releasing Hormone Receptor (TRH), Trhr (gene 25570) (UniProt Q01717)
# Sequence (Q01717 whole entry, looked up): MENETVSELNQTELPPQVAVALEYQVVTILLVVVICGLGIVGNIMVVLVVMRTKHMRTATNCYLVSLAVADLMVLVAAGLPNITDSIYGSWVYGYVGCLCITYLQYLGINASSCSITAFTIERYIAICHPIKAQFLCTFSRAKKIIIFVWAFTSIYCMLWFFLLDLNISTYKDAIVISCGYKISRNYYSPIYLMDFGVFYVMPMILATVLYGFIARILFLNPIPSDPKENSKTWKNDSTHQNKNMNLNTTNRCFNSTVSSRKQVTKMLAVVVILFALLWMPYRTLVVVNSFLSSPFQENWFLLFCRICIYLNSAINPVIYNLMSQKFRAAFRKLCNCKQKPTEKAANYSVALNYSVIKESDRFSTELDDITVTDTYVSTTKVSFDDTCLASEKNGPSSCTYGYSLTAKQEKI
# Assay: NVS_GPCR_rTRH: NovaScreen (NVS) G Protein-Coupled Receptor Assay for rat Thyrotropin Releasing Hormone Receptor (TRH) (AID 2283329);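 further: hit means lower bound tracer signal versus DMSO baseline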
# Method in brief: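 Cell-free radioligand binding on rat forebrain membranes; bound tracer measured by filter-based scintillation counting 4 hours after dosing. Loss of signal versus DMSO baseline indicates displacement; primary screen at 25 uM in duplicate, actives then run in concentration series.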
row,SMILES,outcome
1,CC(C)(C)N(NC(=O)c1ccc(Cl)cc1)C(=O)c1ccccc1,inactive
2,COC(N)=O,inactive
3,O=C(CBr)OCc1ccccc1,inactive
4,FC(F)(F)c1ccc(Cl)cc1,inactive
5,c1ccc2c(c1)sc1ccccc12,inactive
6,O=S1(=O)OCC2C(CO1)C1(Cl)C(Cl)=C(Cl)C2(Cl)C1(Cl)Cl (stereo unspecified),inactive
7,CCCCC(CC)COP(=O)(Oc1ccccc1)Oc1ccccc1 (stereo unspecified),inactive
8,CCCCCCCc1ccc(O)cc1,inactive

# Target: human Peripheral-type Benzodiazepine Receptor (PBR), TSPO (gene 706) (UniProt P30536)
# Sequence (P30536 whole entry, looked up): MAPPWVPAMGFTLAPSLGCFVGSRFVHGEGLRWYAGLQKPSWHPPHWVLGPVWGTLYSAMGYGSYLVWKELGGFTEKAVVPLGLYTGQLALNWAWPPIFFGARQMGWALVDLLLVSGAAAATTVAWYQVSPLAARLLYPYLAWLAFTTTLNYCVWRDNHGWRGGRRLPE
# Assay: NVS_MP_hPBR: NovaScreen (NVS) Membrane Protein Assay for human Peripheral-type Benzodiazepine Receptor (PBR) (AID 2283331);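 further: hits reduce radioligand binding relative to DMSO baseline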
# Method in brief: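 Cell-free radioligand displacement, human colonic membranes, 1 h exposure. Filter radiodetection read-out. Single-concentration duplicates (25 uM), then concentration-response for actives; DMSO negative control.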
SMILES,AC50,outcome
O=P(Oc1ccccc1)(Oc1ccccc1)Oc1ccccc1,2.61 µM (active),
Nc1ccc2ccccc2c1,6.61 µM (active),
CCOP(=S)(Oc1ccc([N+](=O)[O-])cc1)c1ccccc1 (stereo unspecified),,inactive
c1ccc(OP(Oc2ccccc2)Oc2ccccc2)cc1,17.6 µM (active),
C=CC(=O)OCC(CC)(COC(=O)C=C)COC(=O)C=C,17.2 µM (active),
CCCCOCCOP(=O)(OCCOCCCC)OCCOCCCC,7.98 µM (active) and 6.27 µM (active),
CCOP(=S)(OCC)SCn1nnc2ccccc2c1=O,11.2 µM (active),
CO/N=C(/C(=O)OC)c1ccccc1COc1ccccc1C,2.76 µM (active),
Cc1cc(C)c(C(=O)P(=O)(c2ccccc2)c2ccccc2)c(C)c1,3.55 µM (active),
Oc1ccc(I)cc1,,inactive
CCOP(=S)(OCC)SCS(=O)(=O)CC,25 µM (active),
CCCCC(CC)COP(=O)(Oc1ccccc1)Oc1ccccc1 (stereo unspecified),10.9 µM (active),
N#Cc1c(-c2ccc(Cl)cc2)[nH]c(C(F)(F)F)c1Br,0.122 µM (active),
CCC(C)(C)c1ccc(O)cc1,,inactive
CCOP(=S)(NC(C)C)Oc1ccccc1C(=O)OC(C)C (stereo unspecified),9.3 µM (active),
CC(C)(C)c1ccccc1OP(=O)(Oc1ccccc1)Oc1ccccc1,1.16 µM (active),
CC(C)(C)c1ccc(O)cc1,,inactive
O=P(OCC(Br)CBr)(OCC(Br)CBr)OCC(Br)CBr (stereo unspecified),1.25 µM (active) and 139 nM (active),
Cc1ccc2c(c1N)C(=O)c1ccccc1C2=O,13.9 µM (active),
